In PubChem BioAssay:
The source made the active and inactive calls.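 How the source made its calls, unless noted: active means compounds lowering colon cancer cell viability after pretreatment blocking the GSK3B kinase; inactive means the rest.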

Assay: stimulators of insulin release from INS-1E, primary screen, cell-based, 5 mM glucose, NPC library (AID 1117329;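 active means compound raises insulin release from rat beta cells at 5 mM glucose, no numeric limit stated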; further: reference of the scale not given here)
Conditions: rat INS-1E insulin secretion, at 10 µM, active compounds read high

| SMILES | insulin secretion stimulation |
| --- | --- |
| Cc1cc2c(OCC(CNC(C)(C)C)OC(=O)c3ccccc3)cccc2[nH]1 (stereo not given) | 38.9% (active) |
| CC(CNC1CCCCC1)OC(=O)c1ccccc1 (stereo not given) | 5.6% (inactive) |
| C[C@]12CC[C@H]3[C@@H](CCC4=CC(=O)CC[C@@]43C)[C@@H]1CC[C@@H]2C(=O)CO | 0.8% (inactive) |
| CCc1cccc(CC)c1NC(=O)CN(CC(=O)O)CC(=O)O | -1.7% (inactive) |
| CCC(=O)c1ccc(O)cc1 | 0.1% (inactive) |
| FCOC(C(F)(F)F)C(F)(F)F | 5.1% (inactive) |
| COc1ccccc1Oc1c(NS(=O)(=O)c2ccc(C(C)(C)C)cc2)nc(-c2ncccn2)nc1OCCO | 7% (inactive) |
| CCC(C)(CN(C)C)OC(=O)c1ccccc1 (stereo not given) | 3% (inactive) |
| OC[C@@H](O)[C@@H](O[C@@H]1O[C@H](CO)[C@H](O)[C@H](O)[C@H]1O)[C@H](O)[C@@H](O)CO | 2.3% (inactive) |
| CC1(C)CC1C(=O)NC(=CCCCCSCC(N)C(=O)O)C(=O)O (stereo not given) | 2.2% (inactive) |
| C/C(=C(\CCOP(=O)(O)O)SC(=O)c1ccccc1)N(C=O)Cc1cnc(C)nc1N | 1.6% (inactive) |
| CC[N+](C)(CC)CCOC(=O)C1c2ccccc2Oc2ccccc21 | 2.6% (inactive) |
| CN1CCN(CCCN2c3ccccc3Sc3ccc(S(=O)(=O)N(C)C)cc32)CC1 | 12.3% (inactive) |
| O=C(O)CCc1nc2ccccc2[nH]1 | -1.6% (inactive) |
| OC(CCCN1CCCCC1)(c1ccccc1)c1ccccc1 | 22% (active) |
| NS(=O)(=O)c1cc(C(=O)O)cc(N2CCCC2)c1Oc1ccccc1 | -1% (inactive) |
| CN(CCCCCCCCCCN(C)C(=O)Oc1cccc([N+](C)(C)C)c1)C(=O)Oc1cccc([N+](C)(C)C)c1 | 2.2% (inactive) |
| CC(C(=O)O)c1ccc(C(=O)c2ccccc2)s1 (stereo not given) | -2% (inactive) |
| CN1CCCN(C(c2ccccc2)c2ccc(Cl)cc2)CC1 (stereo not given) | 2.9% (active) |
| O=C1CC[C@@H](C(=O)O)N1 | -1.4% (inactive) |

| SMILES | insulin secretion stimulation |
| --- | --- |
| CCOC(=O)Nc1ccc2c(c1)N(C(=O)CCN1CCOCC1)c1ccccc1S2 | 1.7% (inactive) |
| COc1ccc(-c2cc(=S)ss2)cc1 | 3.1% (inactive) |
| CN1CCN(C2=Nc3ccccc3Sc3ccc(Cl)cc32)CC1 | 16.1% (inactive) |
| CCCNC(C)C(=O)Nc1c(C)csc1C(=O)OC (stereo not given) | 4.8% (inactive) |
| O=C(O)Cc1sc(-c2ccccc2)nc1-c1ccc(Cl)cc1 | 3.3% (inactive) |
| NS(=O)(=O)c1cc2c(cc1Cl)NC(CC1CCCC1)NS2(=O)=O (stereo not given) | 4.2% (inactive) |
| O=C(O)c1ccc[n+]([O-])c1 | -0.6% (inactive) |
| CN(C)CCn1nnnc1SCC1=C(C(=O)O)N2C(=O)[C@@H](NC(=O)Cc3csc(N)n3)[C@H]2SC1 | 2.8% (inactive) |
| CC(C)(C)C(=O)OCOC(=O)[C@@H]1N2C(=O)[C@@H](NC(=O)[C@H](N)c3ccccc3)[C@H]2SC1(C)C | 2.2% (inactive) |
| COCC(=O)Nc1c(I)c(C(=O)NCC(O)CO)c(I)c(C(=O)N(C)CC(O)CO)c1I (stereo not given) | 3.5% (inactive) |
| C1CCN2C[C@@H]3C[C@@H](CN4CCCC[C@@H]34)[C@H]2C1 | 15.2% (inactive) |
| Cc1c(-c2ccccc2)oc2c(C(=O)OCCN3CCCCC3)cccc2c1=O | 2.9% (inactive) |
| CCCCN1C[C@H](O)[C@@H](O)[C@H](O)[C@H]1CO | -1.2% (inactive) |
| NC(=O)OCC(O)COc1ccc(Cl)cc1 (stereo not given) | 1.2% (inactive) |
| CCCCc1cc2ccccc2c(OCCN(C)C)n1 | 4.6% (inactive) |
| O=C1[O][Bi][O]c2ccccc21 | 2.7% (inactive) |
| C[N+]1(C)CCC(=C(c2ccccc2)c2ccccc2)CC1 | 3.5% (inactive) |
| CC(C)NC[C@@H](O)COc1ccc(CC(N)=O)cc1 | -1.9% (inactive) |
| OCc1ccccn1 | 0% (inactive) |
| CN1CCCC(CC2c3ccccc3Sc3ccccc32)C1 (stereo not given) | 20.3% (active) |

Assay: growth inhibition of GSK3B-pretreated HCT116 cells – cell-based, CellTiter-Glo, 0.2 to 20 µM (AID 1117336)
Conditions: HCT116 viability after GSK3B inhibitor, at 20 µM, active compounds read high

| SMILES | viability decrease |
| --- | --- |
| Cc1cc2c(OCC(CNC(C)(C)C)OC(=O)c3ccccc3)cccc2[nH]1 (stereo not given) | 8% (inactive) |
| CC(CNC1CCCCC1)OC(=O)c1ccccc1 (stereo not given) | -14.5% (inactive) |
| C[C@]12CC[C@H]3[C@@H](CCC4=CC(=O)CC[C@@]43C)[C@@H]1CC[C@@H]2C(=O)CO | -35.8% (inactive) |
| CCc1cccc(CC)c1NC(=O)CN(CC(=O)O)CC(=O)O | -8.7% (inactive) |
| CCC(=O)c1ccc(O)cc1 | 8.05% (inactive) |
| FCOC(C(F)(F)F)C(F)(F)F | -4.6% (inactive) |
| COc1ccccc1Oc1c(NS(=O)(=O)c2ccc(C(C)(C)C)cc2)nc(-c2ncccn2)nc1OCCO | -5.8% (inactive) |
| CCC(C)(CN(C)C)OC(=O)c1ccccc1 (stereo not given) | -25.9% (inactive) |
| OC[C@@H](O)[C@@H](O[C@@H]1O[C@H](CO)[C@H](O)[C@H](O)[C@H]1O)[C@H](O)[C@@H](O)CO | 22.6% (inactive) |
| CC1(C)CC1C(=O)NC(=CCCCCSCC(N)C(=O)O)C(=O)O (stereo not given) | 15.4% (inactive) |
| C/C(=C(\CCOP(=O)(O)O)SC(=O)c1ccccc1)N(C=O)Cc1cnc(C)nc1N | -1.5% (inactive) |
| CC[N+](C)(CC)CCOC(=O)C1c2ccccc2Oc2ccccc21 | -10.2% (inactive) |
| CN1CCN(CCCN2c3ccccc3Sc3ccc(S(=O)(=O)N(C)C)cc32)CC1 | 99.5% (active) |
| O=C(O)CCc1nc2ccccc2[nH]1 | 3.65% (inactive) |
| OC(CCCN1CCCCC1)(c1ccccc1)c1ccccc1 | -9.5% (inactive) |
| NS(=O)(=O)c1cc(C(=O)O)cc(N2CCCC2)c1Oc1ccccc1 | -7.05% (inactive) |
| CN(CCCCCCCCCCN(C)C(=O)Oc1cccc([N+](C)(C)C)c1)C(=O)Oc1cccc([N+](C)(C)C)c1 | 30.1% (inactive) |
| CC(C(=O)O)c1ccc(C(=O)c2ccccc2)s1 (stereo not given) | 4.35% (inactive) |
| CN1CCCN(C(c2ccccc2)c2ccc(Cl)cc2)CC1 (stereo not given) | 96% (active) |
| O=C1CC[C@@H](C(=O)O)N1 | -1.95% (inactive) |

| SMILES | viability decrease |
| --- | --- |
| CCOC(=O)Nc1ccc2c(c1)N(C(=O)CCN1CCOCC1)c1ccccc1S2 | -14.2% (inactive) |
| COc1ccc(-c2cc(=S)ss2)cc1 | 11.9% (inactive) |
| CN1CCN(C2=Nc3ccccc3Sc3ccc(Cl)cc32)CC1 | 83.3% (active) |
| CCCNC(C)C(=O)Nc1c(C)csc1C(=O)OC (stereo not given) | 1.9% (inactive) |
| O=C(O)Cc1sc(-c2ccccc2)nc1-c1ccc(Cl)cc1 | 18.7% (inactive) |
| NS(=O)(=O)c1cc2c(cc1Cl)NC(CC1CCCC1)NS2(=O)=O (stereo not given) | 1% (inactive) |
| O=C(O)c1ccc[n+]([O-])c1 | -4.35% (inactive) |
| CN(C)CCn1nnnc1SCC1=C(C(=O)O)N2C(=O)[C@@H](NC(=O)Cc3csc(N)n3)[C@H]2SC1 | 4.6% (inactive) |
| CC(C)(C)C(=O)OCOC(=O)[C@@H]1N2C(=O)[C@@H](NC(=O)[C@H](N)c3ccccc3)[C@H]2SC1(C)C | -4.7% (inactive) |
| COCC(=O)Nc1c(I)c(C(=O)NCC(O)CO)c(I)c(C(=O)N(C)CC(O)CO)c1I (stereo not given) | -12.6% (inactive) |
| C1CCN2C[C@@H]3C[C@@H](CN4CCCC[C@@H]34)[C@H]2C1 | 5.9% (inactive) |
| Cc1c(-c2ccccc2)oc2c(C(=O)OCCN3CCCCC3)cccc2c1=O | -5.1% (inactive) |
| CCCCN1C[C@H](O)[C@@H](O)[C@H](O)[C@H]1CO | -13.2% (inactive) |
| NC(=O)OCC(O)COc1ccc(Cl)cc1 (stereo not given) | 0.2% (inactive) |
| CCCCc1cc2ccccc2c(OCCN(C)C)n1 | -84.3% (inactive) |
| O=C1[O][Bi][O]c2ccccc21 | 13.3% (inactive) |
| C[N+]1(C)CCC(=C(c2ccccc2)c2ccccc2)CC1 | -7.5% (inactive) |
| CC(C)NC[C@@H](O)COc1ccc(CC(N)=O)cc1 | -4.35% (inactive) |
| OCc1ccccn1 | 4.8% (inactive) |
| CN1CCCC(CC2c3ccccc3Sc3ccccc32)C1 (stereo not given) | 45.1% (inactive) |
